Reference: PubChem BioAssay (NCI)
The panel holds about 83,000 compounds, 20% with a hit somewhere; the sample as a whole holds those more often.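 Activity criterion: percent growth below 10, measured after cells in 96-well plates were exposed to a single compound concentration for 48 hours.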 Activity calls are given as the source filed them.

test system: MDA-MB-468 breast; assay: NCI-60 one-dose screen, 48 h (100 = growth as untreated, 0 = no growth, -100 = all killed); settings: 10 µM unless noted

Row | Structure (SMILES) | growth
1 | O=C1/C(=C/c2ccccc2O)CC/C1=C\c1ccccc1O | 34.3% (inactive)
2 | CCOC(=O)C1=C(C)NC(=O)NC1c1cc(=O)oc2ccc(C)cc12 (stereo not given) | 106% (inactive)
3 | CCOC(=O)CC1CSC(c2cccc(Cl)c2)=N1 (stereo not given) | 108% (inactive)
4 | O=C(CCc1nnc2sc(/C=C\c3ccccc3)nn12)c1nc2ccccc2[nH]1 | 76.7% (inactive)
5 | Cc1ccc(S(=O)(=O)N(CCC(=O)O)c2ccccc2)cc1 | 113% (inactive)
6 | COc1ccc2nc(-c3ccc(Cl)cc3)cc(-c3nnc(SCC(=O)Nc4ccc(C(C)=O)cc4)n3-c3ccccc3)c2c1 | 91.2% (inactive)
7 | Oc1c(Br)c(Br)c(O)c(Br)c1Br | 102% (inactive)
8 | N#Cc1c(-c2cccs2)cc(-c2cnccn2)nc1SCC(=O)N/N=C/c1ccccc1 | 9.18% (active)
9 | Cc1ccc(-c2cc3c(SCC(=O)Nc4cc(C(F)(F)F)ccc4Cl)nccn3n2)cc1 | -19.3% (active)
10 | Cc1cccc(N2CCN(C(=S)c3ccc4c(c3)OCO4)CC2)c1 | -37.6% (active)
11 | COc1cc(/C=C/C(=O)Nc2ccc3c(c2)/C(=C\c2cccn2C)C(=O)N3)cc(OC)c1OC | 47.4% (inactive)
12 | O=C(/C(=C\c1ccc([N+](=O)[O-])cc1)S(=O)Cc1ccc(Cl)cc1)c1ccc(Cl)cc1 (stereo not given) | 74% (inactive)
13 | N=c1c2c(=O)n3c(nc2nc2sc4ccc(Cl)cc4n12)-c1ccccc1Sc1ccccc1-3 | 24.3% (inactive)
14 | C[C@]12CC[C@@H]3c4ccc(O)cc4CC[C@H]3[C@@H]1C[C@H](O)C2 | 73.7% (inactive)
15 | C=COC(=O)CCOCC(CC)CCCC (stereo not given) | 104% (inactive)
16 | C#COc1cccc(Nc2c(C#N)cnc3ncc(NC(=O)CCl)cc23)c1 | 3.39% [6.25 µM] (active)
17 | CSC1=NCCCC1 | 102% (inactive)
18 | COc1ccc(NC(=O)CSc2nc3ccccc3c(=O)n2-c2ccccc2C(F)(F)F)c(OC)c1OC | 93.2% (inactive)
19 | O=[N+]([O-])c1cc(S(=O)(=O)Nc2ccccc2)ccc1Cl | -33.4% (active)
20 | O=C(Cc1nc2cc(Cl)c(Cl)cc2nc1CC(=O)c1cccnc1)c1cccnc1 | 33.8% (inactive)

Row | Structure (SMILES) | growth
21 | Cc1cc(C(=O)c2ccccc2)c(C)c2c1[nH]c1ccc(Cl)cc12 | -7.26% (active)
22 | CC(Nc1ncnc2ccc(-c3cnc4cnccn34)cc12)c1ccccc1 (stereo not given) | -21% (active)
23 | CCOc1ccc(N(C)c2ccc(/C=C/C3=[N+](C)c4ccccc4C3(C)C)cc2)cc1 | 6.26% (active)
24 | c1ccc2c(N=NSc3ncnc4nc[nH]c34)c3ccccc3nc2c1 | -55.1% (active)
25 | COc1cc2nc(C(=O)N3CCCCC3)cc(Nc3ccccc3)c2cc1OC | 131% (inactive)
26 | COc1ccc(C2NCCc3c2[nH]c2ccccc32)cc1CN1CCN(c2ccc(F)cc2)CC1 (stereo not given) | 49% (inactive)
27 | S=C(Cc1ccc(-c2ccccc2)cc1)N1CCOCC1 | 90.8% (inactive)
28 | CCOC(=O)c1cnn(-c2nc(-c3ccc(F)cc3)c(C#N)c(N3CCOCC3)n2)c1N | 92.6% (inactive)
29 | O=C1/C(=C/c2ccccc2)CCc2nc3ccccc3c(/C=C/c3ccc(Cl)cc3)c21 | 83.5% (inactive)
30 | CC(=O)Oc1c(Cl)c(Cl)c(Cl)c(Cl)c1Cl | 113% (inactive)
31 | Cc1nc(Nc2ccc(F)c(Cl)c2)sc1C(=O)O | -1.67% (active)
32 | CN(C)S(=O)(=O)c1ccc(-c2nc(C(Cl)Cl)nc3cc(-c4ccccc4)nn23)cc1 | 60.7% (inactive)
33 | CC(C)N1CCN(c2ccc(OC[C@H]3CO[C@](Cn4cncn4)(c4ccc(Cl)cc4Cl)O3)cc2)CC1 | 78.9% (inactive)
34 | CC(C)c1ccc(C(=O)OC2CCCC2)cc1 | 106% (inactive)
35 | CCOC(=O)c1ccc(Nc2sc(C(=O)c3ccc(Br)cc3)c(N)c2C#N)cc1 | 1.55% (active)
36 | COc1ccc(Nc2nc(SC)nc(-c3cccc([N+](=O)[O-])c3)c2C#N)cc1 | 54.7% (inactive)
37 | O=C(/C=C/c1cc2ccccc2[nH]c1=O)/C=C/c1cc2ccccc2[nH]c1=O | -31.7% (active)
38 | Nc1n[nH]c2cccc(C#Cc3cccc(NC(=O)c4cc(F)cc(C(F)(F)F)c4)c3)c12 | 92.2% (inactive)
39 | COCc1cnccc1NC1CCCCCC1 | 102% (inactive)
40 | CCN1C(=S)N(CC)C2C1NC(=S)N2/N=C/C=C/c1ccccc1 (stereo not given) | 2.3% (active)
